In PubChem BioAssay one finds composite z-score and z-score data, which are given here for eight molecules.

The subject of test [1] is Wnt5a (protein binding on small-molecule microarray). The test is described as follows: Wnt5a binders on small-molecule microarray, primary screen, biophysical, 635/667 nm fluorescence (AID 1142).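 Note: fluorescence read at 667 nm with signal to noise per printed feature.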 As to conditions: 635 nm fluorescence, higher = more signal.
A short description of test [2]: cell viability in Huh7 cells, primary screen, cytotoxicity control for HCV replication inhibitor project, CellTiter-Glo luminescence, basal, 48 h (AID 1143).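 Note: Huh7 hepatoma cells carrying a hepatitis C replication reporter with no stimulus; test concentration not given here.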 As to conditions: Huh7 HCV replicon, higher = more signal, called active from +8 up or from −8 down. A general note: In ATP-based viability assays light output follows the ATP content of the culture.
Test [3] in a line: P. aeruginosa biofilm formation inhibitors, primary screen, PAO1 strain, BacTiter-Glo luminescence, LB-PBS (AID 1144). As to conditions: 12 h, higher = more signal.
Test [4] in a line: CREB reporter modulators without forskolin, primary screen, cell-based, PC12, CRE-LacZ reporter, unstimulated (AID 1145). Particulars: no forskolin, luminescence, 4.5 h, higher = more signal, called active from +8 up or from −8 down.
Test [5] is described as follows: CREB reporter modulators under forskolin, primary screen, cell-based, PC12, CRE-LacZ reporter, forskolin-stimulated (AID 1146).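 Note: PC12 cells with 6xCRE LacZ reporter stimulated by forskolin 10 µM; beta-galactosidase reporter signal reflecting CREB driven transcription.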 Particulars: luminescence, 4.5 h, higher = more signal, called active from +8 up or from −8 down.
The target of test [6] is Streptavidin (Streptomyces avidinii) (UniProt P22629). The experiment in a line: streptavidin binders on small-molecule microarray, primary screen, artefact control for SMM compound annotation, biophysical, 635/667 nm fluorescence (AID 1147).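 Note: signal reflects streptavidin binding to arrayed compounds as a control protein.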 As to conditions: streptavidin binding, higher = more signal.
Streptavidin (Streptomyces avidinii), sequence (P22629 whole entry, looked up): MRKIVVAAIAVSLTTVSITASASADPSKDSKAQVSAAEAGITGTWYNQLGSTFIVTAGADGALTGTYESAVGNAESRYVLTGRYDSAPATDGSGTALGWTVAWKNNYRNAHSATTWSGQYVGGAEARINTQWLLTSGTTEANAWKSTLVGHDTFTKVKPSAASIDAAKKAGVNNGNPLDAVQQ
Test [7] can be described thus: small-molecule binders of probe aInhba, primary screen, biochemical, small-molecule microarray, 635/667 nm fluorescence (AID 1148).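 Note: score merges 667nm spot fluorescence with signal-to-noise for antibody binding to printed compounds.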 Particulars: higher = more signal.
In test [8] the target is Torsin-1A (Homo sapiens) (UniProt O14656). The test is described as follows: torsin A binders from cell lysate, primary screen, small-molecule microarray, wild-type, 635/667 nm (AID 1149). As to conditions: COS7 hTOR1A-WT lysate, 635 nm fluorescence, higher = more signal.
Torsin-1A (Homo sapiens), sequence (O14656 whole entry, looked up): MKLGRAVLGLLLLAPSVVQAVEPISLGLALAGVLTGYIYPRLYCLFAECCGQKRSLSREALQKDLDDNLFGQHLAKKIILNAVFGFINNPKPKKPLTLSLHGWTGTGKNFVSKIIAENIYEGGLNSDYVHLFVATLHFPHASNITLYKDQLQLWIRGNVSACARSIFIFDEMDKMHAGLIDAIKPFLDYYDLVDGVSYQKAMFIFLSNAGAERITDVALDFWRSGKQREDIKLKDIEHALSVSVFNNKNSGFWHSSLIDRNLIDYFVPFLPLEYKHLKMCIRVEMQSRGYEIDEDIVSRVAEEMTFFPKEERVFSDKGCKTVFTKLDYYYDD
Test [9] has the same target. The experiment in a line: small-molecule binders of mutant TOR1A in lysate, primary screen, cell lysate, small-molecule microarray, COS7 lysate, 635/667 nm fluorescence (AID 1150).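 Note: score pools 667 nm emission and signal to noise measuring lysate protein binding.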 Particulars: COS7 hTOR1A mutant lysate, 635 nm fluorescence, higher = more signal.
Test [10] deals with Sonic hedgehog protein (Shh). The test is described as follows: small-molecule binders of Shh protein, primary screen, biochemical, small-molecule microarray, 635/667 nm fluorescence (AID 1151).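 Note: Shh protein binding to compounds spotted on small-molecule microarray slides; score combines spot fluorescence intensity with signal-to-noise across triplicate slides.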 As to conditions: small-molecule microarray binding, 635 nm fluorescence; higher = more signal.
Test [11] can be described thus: E. coli DRC41 culture turbidity changes, primary screen, E. coli filamentation inducer project, strain DRC41, OD650, 48 h (AID 1152).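 Note: E. coli MC1000 strain DRC41 lacking acrAB efflux pump and sulA.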 Particulars: E. coli DRC41 (acrAB sulA), higher = more signal, called active from +8 up or from −8 down.
The nature of test [12]: small-molecule binders of probe aLefty1, primary screen, biochemical, small-molecule microarray, 635/667 nm fluorescence (AID 1153).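 Note: score merges spot fluorescence with signal-to-noise ratio from the scanned slide images.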 As to conditions: higher = more signal.
A short description of test [13]: PSAC antagonists in infected red cells, primary screen, cell-based, P. falciparum Indochina, OD700, 1 h (AID 1154). Particulars: P. falciparum Indochina infected RBC osmotic lysis, higher = more signal, called active from +8 up or from −8 down.
Test [14] can be described thus: PSAC antagonists in infected red cells, primary screen, cell-based, P. falciparum Indochina, OD700, 2 h (AID 1155).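 Note: lysis reports solute entry through the parasite surface anion channel PSAC; channel blockers reduce lysis of infected cells.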 As to conditions: P. falciparum Indochina infected erythrocytes, osmotic lysis OD700; higher = more signal, called active from +8 up or from −8 down.
Test [15] can be described thus: osmotic lysis modulators in infected erythrocytes, primary screen, PSAC antagonist project, cell-based, P. falciparum Indochina, OD700, 3 h (AID 1156). Particulars: higher = more signal, called active from +8 up or from −8 down.
The nature of test [16]: PSAC antagonists in infected red cells, primary screen, cell-based, P. falciparum Indochina, OD700, 18 h (AID 1157). As to conditions: P. falciparum Indochina infected erythrocytes, osmotic lysis OD700, 18 h; higher = more signal, called active from +8 up or from −8 down.
A short description of test [17]: modulators of S6 phosphorylation in cells, primary screen, cell-based, A549, cytoblot, luminescence, serum-stimulated (AID 1158).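 Note: serum-stimulated A549 lung adenocarcinoma cells; signal is phosphorylated S6 detected by cytoblot immunostaining with HRP secondary.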 As to conditions: A549 phospho-S6 cytoblot, 5 h, higher = more signal.
The target in test [18] is NADPH oxidase 2 (Homo sapiens) (UniProt P04839). The test is described as follows: NOX2-dependent H2O2 signal modulators, primary screen, NOX inhibitor project, cell-based, HEK293-NOX2, PMA-stimulated, Amplex Red fluorescence (AID 1159). Note: test concentration not given here. As to conditions: 45 min, higher = more signal, called active from +8 up or from −8 down.
NADPH oxidase 2 (Homo sapiens), sequence (P04839 whole entry, looked up): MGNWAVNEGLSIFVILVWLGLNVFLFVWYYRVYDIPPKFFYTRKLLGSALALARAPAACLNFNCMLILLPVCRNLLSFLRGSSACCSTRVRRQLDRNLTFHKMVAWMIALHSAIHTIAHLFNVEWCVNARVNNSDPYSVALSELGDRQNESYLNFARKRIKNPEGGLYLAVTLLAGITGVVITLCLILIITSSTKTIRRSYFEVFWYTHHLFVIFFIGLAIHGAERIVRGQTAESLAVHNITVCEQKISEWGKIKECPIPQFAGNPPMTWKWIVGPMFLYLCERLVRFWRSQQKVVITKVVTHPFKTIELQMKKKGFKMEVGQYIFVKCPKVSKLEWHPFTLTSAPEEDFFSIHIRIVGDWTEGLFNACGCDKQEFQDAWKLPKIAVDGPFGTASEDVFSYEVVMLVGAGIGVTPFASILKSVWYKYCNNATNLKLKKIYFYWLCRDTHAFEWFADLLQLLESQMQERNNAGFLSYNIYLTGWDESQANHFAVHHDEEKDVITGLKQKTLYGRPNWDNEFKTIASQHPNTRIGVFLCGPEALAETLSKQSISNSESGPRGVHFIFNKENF
The target in test [19] is NADPH oxidase 4 (Homo sapiens) (UniProt Q9NPH5). The test is described as follows: NOX4-dependent H2O2 signal modulators, primary screen, NOX inhibitor project, cell-based, HEK293-NOX4, tetracycline-induced, Amplex Red fluorescence (AID 1160). Particulars: 45 min, higher = more signal, called active from +8 up or from −8 down.
NADPH oxidase 4 (Homo sapiens), sequence (Q9NPH5 whole entry, looked up): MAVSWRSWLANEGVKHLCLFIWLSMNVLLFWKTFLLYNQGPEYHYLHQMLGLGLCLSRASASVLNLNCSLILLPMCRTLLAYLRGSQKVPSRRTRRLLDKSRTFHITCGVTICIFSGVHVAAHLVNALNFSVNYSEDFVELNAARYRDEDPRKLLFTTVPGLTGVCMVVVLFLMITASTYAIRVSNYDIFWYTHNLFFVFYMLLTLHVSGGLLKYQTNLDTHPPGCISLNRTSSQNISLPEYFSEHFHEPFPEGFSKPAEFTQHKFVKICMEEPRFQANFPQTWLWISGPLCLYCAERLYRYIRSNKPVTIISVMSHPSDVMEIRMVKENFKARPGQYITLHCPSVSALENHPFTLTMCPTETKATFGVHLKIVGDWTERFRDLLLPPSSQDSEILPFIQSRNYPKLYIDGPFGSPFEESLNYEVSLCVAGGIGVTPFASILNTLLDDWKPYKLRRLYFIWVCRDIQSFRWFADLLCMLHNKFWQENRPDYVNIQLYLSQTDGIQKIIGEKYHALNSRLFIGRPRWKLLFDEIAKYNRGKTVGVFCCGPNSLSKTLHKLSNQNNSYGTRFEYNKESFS
The target in test [20] is NADPH oxidase 5 (Homo sapiens) (UniProt Q96PH1). The test is described as follows: NOX5-dependent H2O2 signal modulators, primary screen, NOX inhibitor project, cell-based, HEK293-NOX5, Amplex Red fluorescence (AID 1161). Particulars: HEK293-NOX5, ionomycin, 45 min, higher = more signal.
NADPH oxidase 5 (Homo sapiens), sequence (Q96PH1 whole entry, looked up): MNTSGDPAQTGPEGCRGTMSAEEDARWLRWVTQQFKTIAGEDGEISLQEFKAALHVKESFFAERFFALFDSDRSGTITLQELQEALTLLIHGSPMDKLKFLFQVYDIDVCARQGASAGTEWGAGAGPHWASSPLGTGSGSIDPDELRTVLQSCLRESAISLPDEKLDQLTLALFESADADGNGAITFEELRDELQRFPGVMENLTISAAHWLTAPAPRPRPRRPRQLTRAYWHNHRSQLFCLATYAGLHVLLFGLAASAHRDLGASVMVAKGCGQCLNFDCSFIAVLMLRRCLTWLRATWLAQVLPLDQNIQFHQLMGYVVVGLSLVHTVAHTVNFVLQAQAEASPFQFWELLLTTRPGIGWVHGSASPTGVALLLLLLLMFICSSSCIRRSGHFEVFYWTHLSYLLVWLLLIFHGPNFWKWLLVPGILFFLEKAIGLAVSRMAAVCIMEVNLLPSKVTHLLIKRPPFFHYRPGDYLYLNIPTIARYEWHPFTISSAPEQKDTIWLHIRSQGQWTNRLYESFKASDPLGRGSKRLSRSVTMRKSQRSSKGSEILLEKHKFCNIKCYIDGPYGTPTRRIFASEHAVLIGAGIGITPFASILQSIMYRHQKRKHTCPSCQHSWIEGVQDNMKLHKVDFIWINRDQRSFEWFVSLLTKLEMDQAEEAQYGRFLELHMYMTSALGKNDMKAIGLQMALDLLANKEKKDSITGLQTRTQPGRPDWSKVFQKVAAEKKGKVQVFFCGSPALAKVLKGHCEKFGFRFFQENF

Active and inactive are the calls of the source. Unless noted, the rule behind the calls is not given here.

As to `COCCCNC(=O)[C@@]1(CCC(=O)OC(C)(C)C)N=C(c2ccc(OCCCO)cc2)O[C@H]1c1ccccc1N=[N+]=[N-]`, the composite z-score in test [1] was 0.573; in [6], 2.07; in test [7], 0.545; with Torsin-1A (Homo sapiens) [8] it was 0.786; with Torsin-1A (Homo sapiens) [9], 1.04; in test [10] it was -0.341. Besides, the composite z-score in test [12] was determined as 0.286. The z-score was -0.61 (inactive) in [2]; 0.199 (inactive) in [3]; 0.456 (inactive) in test [4]; -1.71 (inactive) in test [5]; 1.15 (inactive) in test [11]; 30.4 (active) in test [13]. Moreover, the z-score in [14] was 29.3 (active); in test [15] it was 2.54 (inactive); in test [16], 2.43 (inactive); in test [17], -0.226; in [18], -1.35 (inactive); in [19], 0.197 (inactive). The molecule further came in with a z-score in test [20] of -2.03.
As for `COC(=O)[C@]1(CCS(=O)(=O)c2ccccc2)N=C(c2ccc(OCCCO)cc2)O[C@@H]1c1ccccc1N=[N+]=[N-]`, the composite z-score came out at 1.21 in [1]; 1.39 in [6]; 0.438 in [7]; 0.588 with Torsin-1A (Homo sapiens) [8]; 0.453 with Torsin-1A (Homo sapiens) [9]; 2.09 in test [10]. Besides, in [12], the composite z-score was 0.569. For the same molecule, the z-score in test [2] is -3.71 (inactive); in test [3] it was -0.731 (inactive); in test [4] it was 2.42 (inactive); in test [5], -0.889 (inactive); in test [11] it was -1.59 (inactive); in test [13] it was 29.4 (active). The z-score in test [14] was 27.2 (active); in [15], 4.22 (inactive); in test [16] it was 6.59 (inactive); in test [17] it was 0.188; in test [18] it was -2.07 (inactive); in test [19], 0.661 (inactive). This molecule also had a z-score in test [20] of -2.01.
`CN1C(=O)C2C=CC(C(O)c3cccn3C)N(Nc3ccc([N+](=O)[O-])cc3[N+](=O)[O-])C2C1=O` (stereo not given): the composite z-score in test [1] is 0.28; in test [6], 0.724; in test [7] it was 0.188; with Torsin-1A (Homo sapiens) [8] it was 0.799; in the test with Torsin-1A (Homo sapiens) [9], 0.437; in [10], -0.0299. In [12], this molecule displayed a composite z-score of 0.551. Besides, the z-score in test [2] is 0.515 (inactive); in test [3] it was -0.255 (inactive); in test [4], 1.4 (inactive); in [5] it was 1.36 (inactive); in test [11] it was -0.824 (inactive); in test [13], 0.627 (inactive). In addition, the z-score in [14] was 1.31 (inactive); in [15], -0.0499 (inactive); in test [16], 1.17 (inactive); in [17], -1.11; in test [18], -0.797 (inactive); in [19], -1.5 (inactive). Besides, in [20], the z-score was -1.27.
With `C=CCN1C(=O)[C@]2(CCS(=O)(=O)c3ccccc3)N=C(c3ccc(OCCCO)cc3)O[C@@H]2c2ccccc21`, the composite z-score in [1] amounted to 0.782; in [6], 0.479; in test [7], 0.0841; in the test with Torsin-1A (Homo sapiens) [8], 0.659; in the test with Torsin-1A (Homo sapiens) [9], 0.573; in [10], 1.65. This molecule had a composite z-score in [12] of 0.303. In addition, the z-score in [2] was -3.58 (inactive); in [3], -0.492 (inactive); in test [4], 1.8 (inactive); in test [5], -1.11 (inactive); in test [11], 0.836 (inactive); in test [13], 29.1 (active). Besides, the z-score is 23.3 (active) in test [14]; 1.29 (inactive) in test [15]; 4.76 (inactive) in [16]; 1.76 in [17]; -0.428 (inactive) in test [18]; 0.835 (inactive) in test [19]. In test [20], this molecule came in with a z-score of 1.28.
Consider `CCCCN1CC=CC23O[C@@H]4/C=C\CCCOC(=O)C4[C@H]2C(=O)N(CCO)[C@@H]3C1=O` (stereo not given in full), for which the composite z-score is -0.703 in test [1]; -1.6 in [6]; -0.128 in [7]; -2.13 in the test with Torsin-1A (Homo sapiens) [8]; -1.59 with Torsin-1A (Homo sapiens) [9]; -0.214 in test [10]. In addition, the composite z-score in test [12] is -0.297. Besides, the z-score in test [2] is -0.211 (inactive); in test [3] it was -1.29 (inactive); in [4], -0.48 (inactive); in [5] it was -0.681 (inactive); in test [11] it was 1.18 (inactive); in test [13], 0.978 (inactive). Moreover, the z-score is 1.05 (inactive) in test [14]; 0.504 (inactive) in [15]; 0.628 (inactive) in test [16]; -0.246 in test [17]; 1.28 (inactive) in [18]; 0.314 (inactive) in test [19]. The molecule further showed a z-score in test [20] of 1.5.
As to `CC(C)N1C(=O)c2ccccc2[C@@H](C(=O)NCCN2CCOCC2)[C@@H]1c1ccc(CO)cc1`, the composite z-score in test [1] was -1.15; in test [6] it was -1.14; in test [7], -0.238; with Torsin-1A (Homo sapiens) [8] it was -3.17; in the test with Torsin-1A (Homo sapiens) [9], -1.46; in [10] it was -1.49. In addition, the composite z-score in [12] was -0.0908. The z-score in [2] is 0.179 (inactive); in [3] it was -0.0165 (inactive); in test [4], 0.324 (inactive); in test [5], -0.107 (inactive); in test [11], -0.675 (inactive); in test [13], 2.01 (inactive). The z-score in [14] was -0.151 (inactive); in [15], 1.24 (inactive); in test [16] it was 0.255 (inactive); in test [17] it was -0.468; in test [18], 1.59 (inactive); in [19], 0.675 (inactive). The molecule also gave a z-score in test [20] of 0.474.
In the case of `OCCCC1=CC(c2ccc(CN3CCCC3)cc2)N(Cc2cc3c(cc2Br)OCO3)CC1` (stereo not given), the composite z-score is 0.268 in test [1]; 0.0246 in test [6]; -0.152 in [7]; 0.763 with Torsin-1A (Homo sapiens) [8]; 0.585 with Torsin-1A (Homo sapiens) [9]; 1.04 in test [10]. For the same molecule, in test [12], the composite z-score was found to be 0.192. For the same molecule, the z-score in test [2] is -1.1 (inactive); in [3] it was -0.808 (inactive); in test [4], -0.932 (inactive); in test [5] it was 0.821 (inactive); in test [11], 0.0676 (inactive); in test [13] it was 3.7 (inactive). The z-score is 0.63 (inactive) in test [14]; 0.795 (inactive) in [15]; 0.601 (inactive) in test [16]; -0.187 in test [17]; -3.1 (inactive) in test [18]; -1.21 (inactive) in test [19]. Also, in [20], the z-score is -1.2.
Turning to `CCOC(=O)C1=CC[C@@H](c2ccccc2)N(S(=O)(=O)c2ccc(C)cc2)[C@H]1c1ccccc1`, the composite z-score is 0.144 in [1]; 1.46 in test [6]; 0.115 in test [7]; 0.345 with Torsin-1A (Homo sapiens) [8]; 0.626 with Torsin-1A (Homo sapiens) [9]; -0.627 in test [10]. The molecule further showed a composite z-score in test [12] of 0.155. For the same molecule, the z-score in test [2] is -3.01 (inactive); in test [3] it was 1.29 (inactive); in test [4], -0.0228 (inactive); in test [5] it was 1.31 (inactive); in [11] it was -1.11 (inactive); in test [13], 1.97 (inactive). Moreover, the z-score in test [14] was 0.945 (inactive); in test [15], 0.369 (inactive); in test [16] it was 0.24 (inactive); in test [17], -0.685; in test [18] it was 0.18 (inactive); in test [19] it was -0.464 (inactive). The same molecule showed a z-score in test [20] of 1.75.
